What all share (experiment): DAPPL (digital affinity profiling via proximity ligation, sequencing); 10 mM Tris-HCl pH 7.5, 50 mM NaCl, 1 mM DTT, 4% glycerol, room temperature, 30 min; GST-TFs on glutathione beads, 16-mer random dsDNA library, 0.1% formaldehyde crosslink after washing; high values mean tight binding
One assay concerns the target T1, FLI1 (Homo sapiens, UniProt Q01543 1-452).
T1 sequence: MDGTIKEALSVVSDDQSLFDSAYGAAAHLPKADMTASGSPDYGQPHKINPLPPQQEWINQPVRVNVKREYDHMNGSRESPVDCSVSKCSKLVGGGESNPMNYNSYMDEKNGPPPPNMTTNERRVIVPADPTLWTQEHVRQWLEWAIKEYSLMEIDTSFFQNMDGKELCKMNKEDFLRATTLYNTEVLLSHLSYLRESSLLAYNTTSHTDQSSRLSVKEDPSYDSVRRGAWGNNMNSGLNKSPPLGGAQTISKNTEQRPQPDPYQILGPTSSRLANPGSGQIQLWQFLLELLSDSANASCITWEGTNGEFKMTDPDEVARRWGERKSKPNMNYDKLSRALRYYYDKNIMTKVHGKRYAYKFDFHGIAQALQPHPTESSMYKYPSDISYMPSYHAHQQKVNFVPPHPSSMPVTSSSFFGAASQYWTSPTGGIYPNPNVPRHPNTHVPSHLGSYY
The settings on record: protein: recombinant; tags: N-terminal GST; dsDNA, one strand shown. Put shortly:
(§1)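 Each value of binding signal is a hexamer's read frequency for a factor divided by the same hexamer's frequency in the tag-only sample. Barcoded, bead-captured GST fusions of human transcription factors made in yeast were pooled with that sample and incubated with 200 nmole of a random double-stranded 16-mer DNA library in Tris/NaCl/DTT/glycerol buffer at room temperature for 30 min. Washing, 0.1% formaldehyde crosslinking, proximity ligation, PCR and Illumina NextSeq500 sequencing followed.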

For a further assay, the target named is T2, ELK1 (Homo sapiens, UniProt P19419 1-428).
T2 sequence: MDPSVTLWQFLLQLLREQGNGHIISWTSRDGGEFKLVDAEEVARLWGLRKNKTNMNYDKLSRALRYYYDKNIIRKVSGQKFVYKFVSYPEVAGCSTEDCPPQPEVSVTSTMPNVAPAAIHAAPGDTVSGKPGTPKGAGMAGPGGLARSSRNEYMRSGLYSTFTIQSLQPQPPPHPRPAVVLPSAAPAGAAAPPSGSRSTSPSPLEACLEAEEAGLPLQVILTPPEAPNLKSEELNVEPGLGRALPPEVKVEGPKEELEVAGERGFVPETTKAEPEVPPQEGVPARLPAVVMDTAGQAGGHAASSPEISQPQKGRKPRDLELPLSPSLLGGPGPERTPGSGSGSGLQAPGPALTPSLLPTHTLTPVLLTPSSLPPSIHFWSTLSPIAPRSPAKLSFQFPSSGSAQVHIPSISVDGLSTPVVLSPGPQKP
To be noted: protein: recombinant; tags: N-terminal GST; dsDNA, one strand shown. Put shortly: as §1

A further assay has as its target T3, ERG (Homo sapiens, UniProt P11308 1-479).
T3 sequence: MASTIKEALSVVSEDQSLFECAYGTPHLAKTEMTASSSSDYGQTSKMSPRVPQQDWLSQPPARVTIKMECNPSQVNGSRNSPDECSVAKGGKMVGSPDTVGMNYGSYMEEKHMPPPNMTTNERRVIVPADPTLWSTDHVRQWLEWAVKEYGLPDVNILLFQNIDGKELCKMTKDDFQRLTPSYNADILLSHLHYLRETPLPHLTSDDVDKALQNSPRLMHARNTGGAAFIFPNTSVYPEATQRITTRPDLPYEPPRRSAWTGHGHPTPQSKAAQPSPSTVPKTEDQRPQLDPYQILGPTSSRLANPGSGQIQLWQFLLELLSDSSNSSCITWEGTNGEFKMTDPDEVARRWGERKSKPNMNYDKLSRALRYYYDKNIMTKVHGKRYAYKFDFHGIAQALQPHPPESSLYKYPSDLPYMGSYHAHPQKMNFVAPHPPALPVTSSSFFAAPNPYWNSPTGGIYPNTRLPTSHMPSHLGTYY
To be noted: protein: recombinant; tags: N-terminal GST; dsDNA, one strand shown. Summed up:
as §1

In another assay the target is ELF1 (Homo sapiens, UniProt P32519 1-619). To be noted: protein: recombinant; tags: N-terminal GST; dsDNA, one strand shown. Put shortly:
as §1

A further assay has as its target T4, EHF (Homo sapiens, UniProt Q9NZC4 1-300).
T4 sequence: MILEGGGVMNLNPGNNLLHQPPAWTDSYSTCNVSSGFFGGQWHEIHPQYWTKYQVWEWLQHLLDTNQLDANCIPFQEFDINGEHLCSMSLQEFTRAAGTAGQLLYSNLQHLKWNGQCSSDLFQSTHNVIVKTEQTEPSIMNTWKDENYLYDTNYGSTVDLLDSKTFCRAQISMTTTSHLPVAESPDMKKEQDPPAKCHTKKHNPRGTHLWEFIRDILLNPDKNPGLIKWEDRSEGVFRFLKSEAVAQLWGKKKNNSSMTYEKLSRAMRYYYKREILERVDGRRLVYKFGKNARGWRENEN
To be noted: protein: recombinant; tags: N-terminal GST; dsDNA, one strand shown. Summed up:
as §1

For the next assay, the target named is ETV5 (Homo sapiens, UniProt P41161 1-510). To be noted: protein: recombinant; tags: N-terminal GST; dsDNA, one strand shown. Summed up: as §1
Sequence of ETV5 (P41161 whole entry): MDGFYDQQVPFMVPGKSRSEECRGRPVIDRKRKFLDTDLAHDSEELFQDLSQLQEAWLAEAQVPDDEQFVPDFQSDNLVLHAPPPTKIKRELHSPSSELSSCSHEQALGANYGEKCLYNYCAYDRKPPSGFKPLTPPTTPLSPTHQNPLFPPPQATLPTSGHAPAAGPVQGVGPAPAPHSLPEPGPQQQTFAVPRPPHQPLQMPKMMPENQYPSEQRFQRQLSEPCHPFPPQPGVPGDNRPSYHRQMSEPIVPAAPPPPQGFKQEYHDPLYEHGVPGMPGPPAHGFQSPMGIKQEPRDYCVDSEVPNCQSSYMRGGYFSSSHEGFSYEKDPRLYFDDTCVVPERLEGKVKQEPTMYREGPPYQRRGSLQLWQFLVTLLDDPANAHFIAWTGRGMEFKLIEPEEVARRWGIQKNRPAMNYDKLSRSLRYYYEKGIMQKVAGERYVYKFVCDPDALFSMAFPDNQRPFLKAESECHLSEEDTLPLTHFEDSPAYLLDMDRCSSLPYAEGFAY
The next assay has as its target HSF1 (Homo sapiens, UniProt Q00613 1-529). To be noted: protein: recombinant; tags: N-terminal GST; chain copies: 3; dsDNA, one strand shown. Put shortly: as §1
For the next assay, the target named is ELF4 (Homo sapiens, UniProt Q99607 1-663). The settings on record: protein: recombinant; tags: N-terminal GST; dsDNA, one strand shown. Summed up: as §1
Sequence of ELF4 (Q99607 whole entry): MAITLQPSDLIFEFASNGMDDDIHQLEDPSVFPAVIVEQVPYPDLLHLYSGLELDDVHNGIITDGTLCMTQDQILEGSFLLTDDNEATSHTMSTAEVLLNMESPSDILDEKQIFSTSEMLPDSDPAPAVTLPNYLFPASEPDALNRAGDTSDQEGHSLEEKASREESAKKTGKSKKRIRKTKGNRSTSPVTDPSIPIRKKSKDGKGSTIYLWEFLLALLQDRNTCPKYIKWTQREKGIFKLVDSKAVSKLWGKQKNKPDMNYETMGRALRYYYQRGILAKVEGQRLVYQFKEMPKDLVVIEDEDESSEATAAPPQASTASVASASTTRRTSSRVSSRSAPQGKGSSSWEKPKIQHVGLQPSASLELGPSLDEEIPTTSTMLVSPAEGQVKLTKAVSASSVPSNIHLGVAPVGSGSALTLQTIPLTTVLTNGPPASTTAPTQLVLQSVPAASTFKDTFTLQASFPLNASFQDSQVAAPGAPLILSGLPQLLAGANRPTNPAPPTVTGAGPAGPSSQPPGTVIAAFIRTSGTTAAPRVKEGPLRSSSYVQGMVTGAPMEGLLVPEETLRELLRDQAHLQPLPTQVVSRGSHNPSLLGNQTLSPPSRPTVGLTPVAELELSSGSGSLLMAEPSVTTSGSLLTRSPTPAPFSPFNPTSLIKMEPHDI
The next assay deals with T5, ELK4 (Homo sapiens, UniProt P28324-2 1-405).
T5 sequence: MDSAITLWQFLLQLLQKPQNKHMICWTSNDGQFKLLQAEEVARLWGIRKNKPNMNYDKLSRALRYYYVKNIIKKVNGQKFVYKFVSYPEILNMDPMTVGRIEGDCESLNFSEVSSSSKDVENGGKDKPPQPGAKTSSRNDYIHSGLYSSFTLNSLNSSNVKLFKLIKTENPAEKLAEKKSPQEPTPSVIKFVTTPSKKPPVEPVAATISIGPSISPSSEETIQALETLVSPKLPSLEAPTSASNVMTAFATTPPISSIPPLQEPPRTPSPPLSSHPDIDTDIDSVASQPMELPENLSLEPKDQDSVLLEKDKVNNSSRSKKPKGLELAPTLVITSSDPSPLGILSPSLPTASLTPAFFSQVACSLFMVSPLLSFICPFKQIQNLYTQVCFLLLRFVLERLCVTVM
The settings on record: protein: recombinant; tags: N-terminal GST; dsDNA, one strand shown. Put shortly: as §1

The next assay has as its target T6, ETV2 (Homo sapiens, UniProt O00321 1-342).
T6 sequence: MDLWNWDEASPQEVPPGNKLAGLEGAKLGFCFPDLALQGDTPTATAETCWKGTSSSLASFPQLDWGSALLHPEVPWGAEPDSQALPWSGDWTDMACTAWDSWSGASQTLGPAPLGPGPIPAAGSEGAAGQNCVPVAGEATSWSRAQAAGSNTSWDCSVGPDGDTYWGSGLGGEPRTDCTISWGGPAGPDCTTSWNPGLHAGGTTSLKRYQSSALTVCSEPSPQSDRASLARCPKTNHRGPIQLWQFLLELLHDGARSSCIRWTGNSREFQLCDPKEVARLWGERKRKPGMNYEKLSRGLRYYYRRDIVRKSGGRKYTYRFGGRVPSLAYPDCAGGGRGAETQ
The settings on record: protein: recombinant; tags: N-terminal GST; dsDNA, one strand shown. Summed up: as §1

The next assay concerns the target CRX (Homo sapiens, UniProt O43186 1-299). The settings on record: protein: recombinant; tags: N-terminal GST; dsDNA, one strand shown. Summed up:
as §1

In the next assay the target is ETV1 (Homo sapiens, UniProt P50549 1-477). The settings on record: protein: recombinant; tags: N-terminal GST; dsDNA, one strand shown. Summed up: as §1
Sequence of ETV1 (P50549 whole entry): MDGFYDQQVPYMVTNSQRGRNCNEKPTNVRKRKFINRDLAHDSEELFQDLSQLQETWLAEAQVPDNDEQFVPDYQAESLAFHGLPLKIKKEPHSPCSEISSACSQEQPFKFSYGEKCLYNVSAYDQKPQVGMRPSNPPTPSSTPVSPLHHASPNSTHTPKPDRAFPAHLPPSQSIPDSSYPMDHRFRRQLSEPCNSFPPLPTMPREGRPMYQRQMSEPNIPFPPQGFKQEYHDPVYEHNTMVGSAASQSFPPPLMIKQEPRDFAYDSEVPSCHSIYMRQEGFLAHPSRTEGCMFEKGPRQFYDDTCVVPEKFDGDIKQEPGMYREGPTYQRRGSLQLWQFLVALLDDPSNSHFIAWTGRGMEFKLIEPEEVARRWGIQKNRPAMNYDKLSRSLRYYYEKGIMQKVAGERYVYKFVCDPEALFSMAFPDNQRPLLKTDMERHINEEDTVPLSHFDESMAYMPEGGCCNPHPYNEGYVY
The target of the next assay is T7, GABPA (Homo sapiens, UniProt Q06546 1-454).
T7 sequence: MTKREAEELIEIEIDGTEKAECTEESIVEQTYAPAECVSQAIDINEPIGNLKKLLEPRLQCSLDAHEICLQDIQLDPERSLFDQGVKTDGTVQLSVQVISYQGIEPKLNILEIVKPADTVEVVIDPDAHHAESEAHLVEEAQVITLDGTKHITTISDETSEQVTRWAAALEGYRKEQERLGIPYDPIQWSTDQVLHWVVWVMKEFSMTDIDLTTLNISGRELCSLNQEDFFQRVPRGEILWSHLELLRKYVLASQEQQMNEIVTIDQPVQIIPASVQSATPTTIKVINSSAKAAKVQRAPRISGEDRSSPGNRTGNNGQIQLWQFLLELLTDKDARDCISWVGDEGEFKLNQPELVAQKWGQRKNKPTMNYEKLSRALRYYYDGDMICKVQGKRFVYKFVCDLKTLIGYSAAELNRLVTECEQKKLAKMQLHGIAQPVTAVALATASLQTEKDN
The settings on record: protein: recombinant; tags: N-terminal GST; dsDNA, one strand shown. Summed up: as §1

The next assay has as its target SPI1 (Homo sapiens, UniProt P17947 1-270). To be noted: protein: recombinant; tags: N-terminal GST; dsDNA, one strand shown. Put shortly: as §1
In a further assay the target is SPIB (Homo sapiens, UniProt Q01892 1-262). The settings on record: protein: recombinant; tags: N-terminal GST; dsDNA, one strand shown. Summed up:
as §1

In the next assay the target is T8, ELK3 (Homo sapiens, UniProt P41970 1-407).
T8 sequence: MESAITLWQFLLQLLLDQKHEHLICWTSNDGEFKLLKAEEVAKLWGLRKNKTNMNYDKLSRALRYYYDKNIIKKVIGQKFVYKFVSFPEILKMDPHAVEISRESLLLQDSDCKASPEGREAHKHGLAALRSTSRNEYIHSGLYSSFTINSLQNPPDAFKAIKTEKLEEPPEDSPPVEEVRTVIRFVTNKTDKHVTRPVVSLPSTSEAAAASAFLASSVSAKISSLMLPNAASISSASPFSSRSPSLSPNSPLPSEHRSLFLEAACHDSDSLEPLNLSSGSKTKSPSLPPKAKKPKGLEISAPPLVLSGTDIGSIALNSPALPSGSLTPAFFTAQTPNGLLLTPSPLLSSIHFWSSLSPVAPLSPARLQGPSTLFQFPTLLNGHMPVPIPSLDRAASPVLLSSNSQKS
To be noted: protein: recombinant; tags: N-terminal GST; dsDNA, one strand shown. Put shortly: as §1

Another assay addresses T9, FEV (Homo sapiens, UniProt Q99581 1-238).
T9 sequence: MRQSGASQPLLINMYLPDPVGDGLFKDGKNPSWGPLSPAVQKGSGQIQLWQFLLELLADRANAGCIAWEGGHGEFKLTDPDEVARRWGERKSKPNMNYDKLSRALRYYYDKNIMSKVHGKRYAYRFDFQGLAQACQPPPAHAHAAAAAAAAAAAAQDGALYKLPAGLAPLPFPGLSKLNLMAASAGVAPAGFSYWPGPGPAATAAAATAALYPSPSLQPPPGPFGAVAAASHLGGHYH
To be noted: protein: recombinant; tags: N-terminal GST; dsDNA, one strand shown. Summed up: as §1

Another assay has as its target T10, ELF3 (Homo sapiens, UniProt P78545 1-371).
T10 sequence: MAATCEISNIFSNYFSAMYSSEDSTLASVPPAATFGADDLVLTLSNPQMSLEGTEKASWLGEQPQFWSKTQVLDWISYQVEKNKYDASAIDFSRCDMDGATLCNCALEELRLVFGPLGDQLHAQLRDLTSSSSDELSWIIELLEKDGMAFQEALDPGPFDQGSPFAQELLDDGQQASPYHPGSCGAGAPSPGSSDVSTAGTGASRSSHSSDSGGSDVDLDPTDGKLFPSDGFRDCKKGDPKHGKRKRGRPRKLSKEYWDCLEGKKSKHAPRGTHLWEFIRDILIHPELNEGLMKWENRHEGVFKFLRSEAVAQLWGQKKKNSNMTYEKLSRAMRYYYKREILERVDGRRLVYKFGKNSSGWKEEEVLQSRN
The settings on record: protein: recombinant; tags: N-terminal GST; dsDNA, one strand shown. Put shortly: as §1

Sequence of CRX (O43186 whole entry): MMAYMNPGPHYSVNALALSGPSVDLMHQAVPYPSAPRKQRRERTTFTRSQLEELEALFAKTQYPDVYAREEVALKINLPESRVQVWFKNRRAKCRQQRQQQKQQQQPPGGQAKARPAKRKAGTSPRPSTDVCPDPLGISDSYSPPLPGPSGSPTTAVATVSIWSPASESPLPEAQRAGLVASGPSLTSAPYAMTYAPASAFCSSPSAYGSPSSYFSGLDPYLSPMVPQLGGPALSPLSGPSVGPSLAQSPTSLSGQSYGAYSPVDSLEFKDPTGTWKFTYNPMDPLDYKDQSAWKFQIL
Sequence of ELF1 (P32519 whole entry): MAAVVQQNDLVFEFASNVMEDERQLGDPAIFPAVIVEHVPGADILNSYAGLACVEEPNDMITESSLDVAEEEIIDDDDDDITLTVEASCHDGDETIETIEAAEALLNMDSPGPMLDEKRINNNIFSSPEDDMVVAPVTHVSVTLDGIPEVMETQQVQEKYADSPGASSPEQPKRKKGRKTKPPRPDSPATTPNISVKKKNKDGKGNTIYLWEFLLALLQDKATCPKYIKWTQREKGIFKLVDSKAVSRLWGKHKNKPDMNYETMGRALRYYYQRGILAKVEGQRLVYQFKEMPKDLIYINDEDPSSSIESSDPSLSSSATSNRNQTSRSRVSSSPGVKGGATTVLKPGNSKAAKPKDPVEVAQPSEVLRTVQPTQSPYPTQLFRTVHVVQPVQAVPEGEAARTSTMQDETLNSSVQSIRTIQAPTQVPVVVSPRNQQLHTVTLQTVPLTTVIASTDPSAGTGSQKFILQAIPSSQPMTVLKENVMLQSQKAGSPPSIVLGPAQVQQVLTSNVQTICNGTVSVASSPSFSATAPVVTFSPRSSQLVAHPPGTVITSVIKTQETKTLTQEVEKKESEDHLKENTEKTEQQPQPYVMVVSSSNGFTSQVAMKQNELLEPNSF
Sequence of HSF1 (Q00613 whole entry): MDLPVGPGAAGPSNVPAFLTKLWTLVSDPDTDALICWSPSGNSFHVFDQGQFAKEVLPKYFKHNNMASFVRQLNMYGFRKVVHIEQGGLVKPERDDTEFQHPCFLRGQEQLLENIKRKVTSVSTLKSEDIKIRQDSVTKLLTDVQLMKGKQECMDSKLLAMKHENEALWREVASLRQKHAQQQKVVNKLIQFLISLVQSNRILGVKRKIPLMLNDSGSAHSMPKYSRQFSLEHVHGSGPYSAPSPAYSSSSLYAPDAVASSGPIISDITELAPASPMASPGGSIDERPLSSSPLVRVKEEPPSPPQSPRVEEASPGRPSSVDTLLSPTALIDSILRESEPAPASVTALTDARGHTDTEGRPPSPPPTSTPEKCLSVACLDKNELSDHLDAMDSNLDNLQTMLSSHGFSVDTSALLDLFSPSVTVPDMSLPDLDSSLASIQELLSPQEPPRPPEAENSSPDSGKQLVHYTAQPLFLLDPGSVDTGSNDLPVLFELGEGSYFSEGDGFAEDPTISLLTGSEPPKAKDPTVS
Sequence of SPIB (Q01892 whole entry): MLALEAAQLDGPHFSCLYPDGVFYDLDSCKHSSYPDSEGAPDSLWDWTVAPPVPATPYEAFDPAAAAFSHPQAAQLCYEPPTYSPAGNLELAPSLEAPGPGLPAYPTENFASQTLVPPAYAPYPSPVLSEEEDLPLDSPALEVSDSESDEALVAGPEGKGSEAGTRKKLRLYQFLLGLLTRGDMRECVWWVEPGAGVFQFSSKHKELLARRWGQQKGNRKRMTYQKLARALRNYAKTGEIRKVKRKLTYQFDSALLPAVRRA

For ACAGAT, the binding signal in the assay with FLI1 was 1.02 fold enrichment (6-mer frequency, TF over GST control); with ELK1, 1.1 fold enrichment (6-mer frequency, TF over GST control); with ERG it was 1.07 fold enrichment (6-mer frequency, TF over GST control); with ELF1 it was 1.02 fold enrichment (6-mer frequency, TF over GST control); with EHF, 1.03 fold enrichment (6-mer frequency, TF over GST control); with ETV5, 1 fold enrichment (6-mer frequency, TF over GST control). Also, the binding signal was 1.1 fold enrichment (6-mer frequency, TF over GST control) with HSF1; 1.05 fold enrichment (6-mer frequency, TF over GST control) with ELF4; 1.04 fold enrichment (6-mer frequency, TF over GST control) with ELK4; 1.05 fold enrichment (6-mer frequency, TF over GST control) in the assay with ETV2; 1.27 fold enrichment (6-mer frequency, TF over GST control) in the assay with CRX; 1.05 fold enrichment (6-mer frequency, TF over GST control) with ETV1.

Regarding ATCGCT, the binding signal with FLI1 is 1.09 fold enrichment (6-mer frequency, TF over GST control); with ELK1, 1.09 fold enrichment (6-mer frequency, TF over GST control); with GABPA, 1.09 fold enrichment (6-mer frequency, TF over GST control); with ERG, 1.01 fold enrichment (6-mer frequency, TF over GST control); with ELF1 it was 1.04 fold enrichment (6-mer frequency, TF over GST control); with EHF, 1.08 fold enrichment (6-mer frequency, TF over GST control). The binding signal was 1.02 fold enrichment (6-mer frequency, TF over GST control) with SPI1; 1.14 fold enrichment (6-mer frequency, TF over GST control) with SPIB; 1.1 fold enrichment (6-mer frequency, TF over GST control) with ELK3; 1.06 fold enrichment (6-mer frequency, TF over GST control) with FEV; 1.07 fold enrichment (6-mer frequency, TF over GST control) in the assay with ETV5; 1.08 fold enrichment (6-mer frequency, TF over GST control) with HSF1. The binding signal with ELF4 is 1.15 fold enrichment (6-mer frequency, TF over GST control); with ELK4 it was 1.06 fold enrichment (6-mer frequency, TF over GST control); in the assay with ELF3, 1.05 fold enrichment (6-mer frequency, TF over GST control); with CRX, 1.19 fold enrichment (6-mer frequency, TF over GST control); in the assay with ETV1 it was 1.08 fold enrichment (6-mer frequency, TF over GST control).

The values above are taken from article PMC7862700, “An all-to-all approach to the identification of sequence-specific readers for epigenetic DNA modifications on cytosine”.
